# In all, about 340,000 compounds went through this assay and about 1,000 (0.29%) were called active. Rule as the data show it: inconclusive = inhibition above about 29% without an active follow-up result; inactive = below that. Only a sample is shown. Potency and affinity values are given separately.
# Biological target: Genome polyprotein (Dengue virus type 2 (strain 16681-PDK53)) (UniProt P29991)
# Experiment: flavivirus cap methylation enzyme inhibition – biochemical, confirmation dose response, primary screen (AID 588689)
# Conditions: Dengue-2 NS5 methyltransferase capping enzyme assay, at 25 µM, stronger effect = higher value
# [1] = measured here: pilot screen replicate inhibition
# Sequence of Genome polyprotein (Dengue virus type 2 (strain 16681-PDK53)) (P29991 whole entry, looked up): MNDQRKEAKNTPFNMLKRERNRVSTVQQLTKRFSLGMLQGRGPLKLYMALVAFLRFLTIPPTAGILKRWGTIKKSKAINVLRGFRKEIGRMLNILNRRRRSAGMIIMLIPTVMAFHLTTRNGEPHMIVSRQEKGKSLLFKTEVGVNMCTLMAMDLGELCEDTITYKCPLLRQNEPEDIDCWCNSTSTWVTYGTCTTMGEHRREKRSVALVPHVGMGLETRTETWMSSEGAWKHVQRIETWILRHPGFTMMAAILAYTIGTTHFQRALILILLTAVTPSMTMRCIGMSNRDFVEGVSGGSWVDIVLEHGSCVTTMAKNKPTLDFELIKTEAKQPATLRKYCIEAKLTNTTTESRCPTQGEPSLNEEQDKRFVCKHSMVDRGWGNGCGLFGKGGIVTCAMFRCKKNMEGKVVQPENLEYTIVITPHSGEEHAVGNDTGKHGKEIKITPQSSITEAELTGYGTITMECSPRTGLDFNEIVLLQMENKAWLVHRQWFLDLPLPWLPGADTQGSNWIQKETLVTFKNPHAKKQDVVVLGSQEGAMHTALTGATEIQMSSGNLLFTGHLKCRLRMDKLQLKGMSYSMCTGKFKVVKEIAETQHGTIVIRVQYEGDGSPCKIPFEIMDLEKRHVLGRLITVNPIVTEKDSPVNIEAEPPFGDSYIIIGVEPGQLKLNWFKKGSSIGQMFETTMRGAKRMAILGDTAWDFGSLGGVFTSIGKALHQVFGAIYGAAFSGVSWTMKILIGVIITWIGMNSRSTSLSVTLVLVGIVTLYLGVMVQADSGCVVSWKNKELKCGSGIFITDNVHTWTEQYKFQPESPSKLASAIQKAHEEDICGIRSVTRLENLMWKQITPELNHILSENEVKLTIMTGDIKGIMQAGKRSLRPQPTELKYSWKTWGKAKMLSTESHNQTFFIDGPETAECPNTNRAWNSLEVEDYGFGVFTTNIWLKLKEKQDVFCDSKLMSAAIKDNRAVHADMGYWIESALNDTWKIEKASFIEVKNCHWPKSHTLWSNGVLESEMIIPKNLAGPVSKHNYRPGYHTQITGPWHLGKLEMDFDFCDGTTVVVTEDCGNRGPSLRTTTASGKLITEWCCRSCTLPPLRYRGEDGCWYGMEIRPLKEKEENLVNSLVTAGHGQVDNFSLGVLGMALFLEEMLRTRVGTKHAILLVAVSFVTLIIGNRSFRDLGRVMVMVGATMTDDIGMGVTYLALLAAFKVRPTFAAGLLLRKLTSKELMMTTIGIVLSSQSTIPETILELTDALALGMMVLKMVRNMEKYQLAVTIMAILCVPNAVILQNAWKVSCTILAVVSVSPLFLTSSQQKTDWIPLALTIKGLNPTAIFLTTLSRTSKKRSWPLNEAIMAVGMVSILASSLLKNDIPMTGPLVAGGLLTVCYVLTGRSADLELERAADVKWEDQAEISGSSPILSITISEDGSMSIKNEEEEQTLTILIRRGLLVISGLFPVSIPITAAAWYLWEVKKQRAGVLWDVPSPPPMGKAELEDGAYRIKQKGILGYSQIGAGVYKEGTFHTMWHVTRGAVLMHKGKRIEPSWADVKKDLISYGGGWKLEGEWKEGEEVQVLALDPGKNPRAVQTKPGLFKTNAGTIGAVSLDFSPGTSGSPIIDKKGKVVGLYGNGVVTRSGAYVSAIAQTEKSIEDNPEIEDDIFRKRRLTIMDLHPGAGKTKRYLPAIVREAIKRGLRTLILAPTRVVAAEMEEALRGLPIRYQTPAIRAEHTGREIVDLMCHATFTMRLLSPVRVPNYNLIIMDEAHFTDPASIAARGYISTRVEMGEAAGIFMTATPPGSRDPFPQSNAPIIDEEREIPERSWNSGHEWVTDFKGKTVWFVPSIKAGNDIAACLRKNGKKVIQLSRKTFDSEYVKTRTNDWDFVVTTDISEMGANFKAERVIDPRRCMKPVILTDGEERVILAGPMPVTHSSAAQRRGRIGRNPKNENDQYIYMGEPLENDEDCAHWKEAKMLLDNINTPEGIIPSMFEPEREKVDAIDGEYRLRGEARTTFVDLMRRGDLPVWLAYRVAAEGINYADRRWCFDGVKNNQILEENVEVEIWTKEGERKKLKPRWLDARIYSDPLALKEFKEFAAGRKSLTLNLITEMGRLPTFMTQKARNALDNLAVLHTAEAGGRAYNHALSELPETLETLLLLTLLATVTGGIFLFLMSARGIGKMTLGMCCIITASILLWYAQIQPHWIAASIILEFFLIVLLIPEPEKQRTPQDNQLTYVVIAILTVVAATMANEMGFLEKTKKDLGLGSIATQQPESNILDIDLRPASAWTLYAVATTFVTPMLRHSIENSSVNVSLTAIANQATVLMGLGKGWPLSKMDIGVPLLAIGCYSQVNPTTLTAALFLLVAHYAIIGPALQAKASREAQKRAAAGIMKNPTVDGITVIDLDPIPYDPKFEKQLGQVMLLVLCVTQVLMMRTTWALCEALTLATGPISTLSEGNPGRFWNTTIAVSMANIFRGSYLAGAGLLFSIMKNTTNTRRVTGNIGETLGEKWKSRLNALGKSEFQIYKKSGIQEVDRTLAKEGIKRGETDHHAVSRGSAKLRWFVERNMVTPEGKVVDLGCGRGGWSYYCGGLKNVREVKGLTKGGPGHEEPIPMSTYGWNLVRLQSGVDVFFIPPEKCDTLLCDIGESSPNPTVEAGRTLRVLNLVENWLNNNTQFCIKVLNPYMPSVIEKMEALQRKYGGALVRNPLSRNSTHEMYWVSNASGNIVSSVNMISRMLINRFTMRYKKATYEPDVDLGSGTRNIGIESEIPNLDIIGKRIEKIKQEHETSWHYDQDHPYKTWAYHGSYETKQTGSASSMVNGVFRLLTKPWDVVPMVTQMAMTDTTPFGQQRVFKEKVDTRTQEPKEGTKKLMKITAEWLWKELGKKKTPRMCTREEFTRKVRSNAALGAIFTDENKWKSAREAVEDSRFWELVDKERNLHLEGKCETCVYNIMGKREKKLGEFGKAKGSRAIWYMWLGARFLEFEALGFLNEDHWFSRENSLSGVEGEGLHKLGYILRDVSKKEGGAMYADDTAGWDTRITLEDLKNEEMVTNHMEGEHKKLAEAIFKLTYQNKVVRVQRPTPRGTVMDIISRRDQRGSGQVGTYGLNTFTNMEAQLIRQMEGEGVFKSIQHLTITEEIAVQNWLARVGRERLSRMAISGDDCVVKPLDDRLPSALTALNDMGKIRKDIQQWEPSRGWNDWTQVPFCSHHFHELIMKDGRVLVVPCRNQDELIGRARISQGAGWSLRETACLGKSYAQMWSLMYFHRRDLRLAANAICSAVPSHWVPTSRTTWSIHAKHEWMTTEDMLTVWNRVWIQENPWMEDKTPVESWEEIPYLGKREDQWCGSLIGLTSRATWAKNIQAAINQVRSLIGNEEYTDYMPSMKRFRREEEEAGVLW
Compound,inhibition,inhibition [1]
Cc1cc(-c2ccc(S(=O)(=O)NCc3ccc(F)cc3)cc2)on1,-4.39% (inactive),
O=C(Cc1ccc(Br)cc1)N/N=C/c1cccnc1,1.95% (inactive),
CCOC(=O)Cc1csc(SC(C)C(=O)Nc2ccc(NC(C)=O)cc2)n1 (stereo not drawn),-3.63% (inactive),
Cc1ccc(/C=C/C2=NN(Cc3ccccc3Cl)C(=O)CC2)cc1,-2.71% (inactive),
O=C(CCC1CCCC1)NCCS(=O)(=O)N1CCN(c2ccccc2)CC1,-5.17% (inactive),
Cc1c(C(=O)OCC(=O)N2CC(=O)Nc3ccccc32)oc2ccc(Br)cc12,-0.83% (inactive),
Cc1cccc(NC(=O)C(=O)NCC2CCCN2S(=O)(=O)c2cccs2)c1 (stereo not drawn),6.86% (inactive),
Cc1onc(-c2ccccc2)c1C(=O)OCC(=O)c1ccc[nH]1,-1.1% (inactive),
COC(=O)NC1CSCC1OC(=O)CN1C(=O)c2ccccc2C1=O (stereo not drawn),1.83% (inactive),
NS(=O)(=O)c1ccc(NC(=O)COc2ccc(S(=O)(=O)N3CCCC3)cc2)cc1,-0.81% (inactive),
O=C1NC(=O)N(c2ccccc2)C1=O,0% (inactive),
O=C1N/C(=C/c2ccc(Br)s2)C(=O)N1c1ccccc1,-5.43% (inactive),
Cc1ccc(-n2nnnc2CS(=O)(=O)c2ccccc2)c(C)c1,-5.86% (inactive),
C=CCc1ccccc1OCC(=O)OCCNC(=O)c1cccnc1,3.9% (inactive),
Cc1ccc(NCc2ccccc2)cc1,-5.19% (inactive),
CSc1ccc(CNc2ccc(C)cc2)cc1,2.76% (inactive),
COc1ccc(OC)c(N=c2oc3c(OC)cccc3cc2C(=O)NCc2ccco2)c1,-9.6% (inactive),-5.77%
COc1ccccc1N=c1oc2c(OC)cccc2cc1C(=O)NCc1ccco1,12.3% (inactive),6.37%
O=c1oc2ccccc2c(O)c1C=Nc1cccnc1,-5.19% (inactive),
O=[N+]([O-])c1c(Nc2ccc(O)cc2)cc(N2CCOCC2)c2nonc12,9.17% (inactive),

Compound,inhibition,inhibition [1]
Nc1cc(Nc2ccccc2)c2nonc2c1[N+](=O)[O-],-1.31% (inactive),
CN(C)c1cc(Nc2cccc(O)c2)c([N+](=O)[O-])c2nonc12,6.85% (inactive),
O=[N+]([O-])c1ccc(Nc2ccccn2)c([N+](=O)[O-])c1,-9.54% (inactive),
CC(=O)Nc1ccc(Nc2cc(N(C)C)c3nonc3c2[N+](=O)[O-])cc1,-5.29% (inactive),
CN(C)c1cc(Nc2ccc(O)cc2)c([N+](=O)[O-])c2nonc12,-10.7% (inactive),
COc1cccc(Nc2cc(N3CCOCC3)c3nonc3c2[N+](=O)[O-])c1,2.01% (inactive),
CC(=O)Nc1ccc(Nc2cc(N3CCOCC3)c3nonc3c2[N+](=O)[O-])cc1,-6.25% (inactive),
Cc1ccc(-c2cc(C(=O)N3CCOCC3)c3cc(C)ccc3n2)cc1,-1.58% (inactive),
O=C1CS/C(=C\S(=O)(=O)c2ccc(Cl)cc2)N1,-10.6% (inactive),
CCC(=O)N1c2ccccc2-c2nnc(SC)nc2OC1c1ccc(N(C)C)cc1 (stereo not drawn),-7.25% (inactive),
Cc1cnn(C(=O)c2cc(-c3ccccn3)nc3ccc(Cl)cc23)c1,8.88% (inactive),
CCOC(=O)NC1(C(F)(F)F)NC(=O)N(C2CCCCC2)C1=O (stereo not drawn),-2.12% (inactive),
COc1ccc(CCNC(=O)CSc2nc(=O)n3cc(C)ccc3n2)cc1OC,3.6% (inactive),
CCCCn1c(SCC(=O)NNC(=O)c2ccccc2)n[nH]c1=O,3.69% (inactive),
Cc1nnc(SCC(=O)Nc2nc3ccccc3s2)n(N)c1=O,-2.58% (inactive),
O=C(O)c1cccc(Nc2ccc3nonc3c2[N+](=O)[O-])c1,1.54% (inactive),
O=C(O)c1ccc(Nc2ccc([N+](=O)[O-])c3nonc23)cc1,-1.54% (inactive),
CCNc1cc(Nc2c(C)n(C)n(-c3ccccc3)c2=O)c([N+](=O)[O-])c2nonc12,6.99% (inactive),
Cc1c(Nc2cc(N3CCCCCC3)c3nonc3c2[N+](=O)[O-])c(=O)n(-c2ccccc2)n1C,-6.93% (inactive),
O=[N+]([O-])c1c(Nc2ccccc2O)cc(N2CCOCC2)c2nonc12,6.36% (inactive),

Compound,inhibition,inhibition [1]
O=C(O)c1ccc(Nc2ccc3nonc3c2[N+](=O)[O-])cc1,-2.31% (inactive),
O=C(O)c1cccc(Nc2ccc([N+](=O)[O-])c3nonc23)c1,1.29% (inactive),
O=[N+]([O-])c1c(Nc2ccccc2O)ccc2nonc12,6.25% (inactive),
O=C(COC(=O)/C=C/c1cccc(Br)c1)NCc1cccs1,-4.41% (inactive),
COCCCNC(=O)Cn1cnc(C(=O)Nc2ccc(C)c(C)c2)n1,-3.97% (inactive),0.615%
COc1cccc(Nc2nc(N)nc(-c3oc4ccccc4c3C)n2)c1,-4.01% (inactive),
Cc1ccc(NS(=O)(=O)c2ccc(OCC(=O)NCC3CCCO3)cc2)cc1 (stereo not drawn),2.96% (inactive),
O=S(=O)(Nc1ccc2c(c1)nc1n2CCOC1)c1ccc(Cl)cc1,-6.15% (inactive),
COc1ccc(O)c(/C=N/N2CCOCC2)c1,-4.77% (inactive),
COc1cccc(/C=N/N2CCOCC2)c1O,-2.67% (inactive),
COc1ccc(C=C2NC(=O)NC2=O)cc1O,5.71% (inactive),
COc1ccc(NC(=S)N(CCC(C)C)C(C)c2ccncc2)cc1 (stereo not drawn),0.57% (inactive),
CCOC(=O)c1ccc(OCc2nc(-c3cccs3)no2)cc1,-0.7% (inactive),
CN(C)S(=O)(=O)c1cccc(NC(=O)CO/N=C(\N)c2ccccc2)c1,2.16% (inactive),
CN(C)S(=O)(=O)c1cccc(-c2nn(-c3ccccc3)cc2/C=C2\SC(=S)NC2=O)c1,-16% (inactive),
CC1CCN(C2=NC(=O)/C(=C/c3cn(-c4ccccc4)nc3-c3cccc(S(=O)(=O)N(C)C)c3)S2)CC1,-0.56% (inactive),
CCN1C(=O)/C(=C\c2cn(-c3ccccc3)nc2-c2cccnc2)SC1=S,2.99% (inactive),
COc1ccc(-c2nn(-c3ccccc3)cc2/C=C2/SC(=S)N(CCC(=O)O)C2=O)cc1,11.8% (inactive),
CCC(=O)Nc1ccc2c(c1)ncn2C,-8.57% (inactive),
CCC(=O)Nc1ccc2ccccc2c1,-7.67% (inactive),
